Test results reported in PubChem BioAssay (NCATS).
Records with an inconclusive call do not appear. Activity calls are given as the source filed them. Calls come from the whole dose curve; as a rule, active = well fitted curve in the direction sought with a large enough effect; inconclusive = small, poorly fitted or top-dose-only effect, or another doubt; inactive = no such curve, though single readings can be large; an effect the other way counts as inactive or inconclusive.

Legend:
NIH3T3 [1] = test: Cytotoxic Profiling of Annotated Libraries Using Quantitative High-Throughput Screening (AID 1296008); conditions: Five cell lines viability, CellTiter-Glo ATP luminescence, 48-72 h; max response: active compounds read low; note: nearly all actives have a fitted effect of over 60% in size
In short: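 Cytotoxicity was measured as CellTiter-Glo ATP luminescence, read after 10 min at room temperature. Compound treatment of the cells lasted 48 or 72 hr at 37 degrees Celsius in a qHTS format.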

MCC-13 = test: qHTS assay to identify novel small-molecules to repurpose for Merkel cell carcinoma treatment (AID 1296009); conditions: MCC and control cell lines, CellTiter-Glo viability, 72 h; series mostly up to 46 µM; note: nearly all actives have a fitted effect of over 60% in size
In short: (§1)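 Cell viability measured by CellTiter-Glo following 72 hr compound treatment at 37 degree celsius, with NPC and MIPE libraries tested in 8- and 11-point concentration series.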

MCC-26 = test: as above; conditions: MCC and control cell lines, CellTiter-Glo viability, 72 h; series mostly up to 46 µM
In short: as §1

MKL-1 = test: as above; conditions: MCC and control cell lines, CellTiter-Glo viability, 72 h; series mostly up to 46 µM
In short: as §1

MKL-2 = test: as above; conditions: MCC and control cell lines, CellTiter-Glo viability, 72 h; series mostly up to 46 µM
In short: as §1

UISO = test: as above; conditions: MCC and control cell lines, CellTiter-Glo viability, 72 h; series mostly up to 46 µM
In short: as §1

WaGa = test: as above; conditions: MCC and control cell lines, CellTiter-Glo viability, 72 h; series mostly up to 46 µM
In short: as §1

C33A = test: Primary qHTS to identify gynecologic anti-cancer compounds using libraries of approved drugs and bioactive compounds (AID 1345084); conditions: Gynecologic cancer cell panel viability, ATPlite luminescence, 48 h; series mostly up to 57.5 µM; note: nearly all actives have a fitted effect of over 55% in size
In short: (§2)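 Measured: luminescence after ATPlite addition (15 min, RT). Exposure: 48 h, 37 C, 5% CO2.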

CAOV3 = test: as above; conditions: Gynecologic cancer cell panel viability, ATPlite luminescence, 48 h; series mostly up to 57.5 µM
In short: as §2

CASKI = test: as above; conditions: Gynecologic cancer cell panel viability, ATPlite luminescence, 48 h; series mostly up to 57.5 µM
In short: as §2

Es-2 = test: as above; conditions: Gynecologic cancer cell panel viability, ATPlite luminescence, 48 h; series mostly up to 57.5 µM
In short: as §2

HeLa = test: as above; conditions: Gynecologic cancer cell panel viability, ATPlite luminescence, 48 h; series mostly up to 57.5 µM
In short: as §2

Hek293T = test: as above; conditions: Gynecologic cancer cell panel viability, ATPlite luminescence, 48 h, control line for the selectivity index; series mostly up to 57.5 µM
In short: as §2

JEG-3 = test: as above; conditions: Gynecologic cancer cell panel viability, ATPlite luminescence, 48 h; series mostly up to 57.5 µM
In short: as §2

OV90 = test: as above; conditions: Gynecologic cancer cell panel viability, ATPlite luminescence, 48 h; series mostly up to 57.5 µM
In short: as §2

PA-1 = test: as above; conditions: Gynecologic cancer cell panel viability, ATPlite luminescence, 48 h; series mostly up to 57.5 µM
In short: as §2

SKOV3 = test: as above; conditions: Gynecologic cancer cell panel viability, ATPlite luminescence, 48 h; series mostly up to 57.5 µM
In short: as §2

NIH3T3 [2] = test: qHTS assay to identify novel small-molecules to repurpose for Merkel cell carcinoma treatment (AID 1296009); conditions: MCC and control cell lines, CellTiter-Glo viability, 72 h; at 44.8 µM (top of the series) unless noted; note: nearly all actives have a fitted effect of over 60% in size
In short: as §1
% is set by controls: 0 for no effect and ±100 for the full control effect.

COC(=O)c1ccc(NC(C)=O)cc1OC
inactive: max response (NIH3T3 [1]) -16.1% | Potency (MCC-13) | Potency (MCC-26) | Potency (MKL-1) | Potency (MKL-2) | Potency (UISO) | Potency (WaGa) | Potency (C33A) | Potency (CAOV3) | Potency (CASKI) | Potency (Es-2) | Potency (HeLa) | Potency (Hek293T) | Potency (JEG-3) | Potency (OV90) | Potency (PA-1) | Potency (SKOV3)

Cc1sccc1Br
inactive: max response (NIH3T3 [1]) -2.8% | Potency (MCC-13) | Potency (MCC-26) | Potency (MKL-1) | Potency (MKL-2) | Potency (UISO) | Potency (WaGa) | Potency (C33A) | Potency (CAOV3) | Potency (CASKI) | Potency (Es-2) | Potency (HeLa) | Potency (Hek293T) | Potency (JEG-3) | Potency (OV90) | Potency (PA-1) | Potency (SKOV3)

O=C(O)C1CCC1
inactive: max response (NIH3T3 [1]) -4.19% | Potency (MCC-13) | Potency (MCC-26) | Potency (MKL-1) | Potency (MKL-2) | Potency (UISO) | Potency (WaGa) | Potency (C33A) | Potency (CAOV3) | Potency (CASKI) | Potency (Es-2) | Potency (HeLa) | Potency (Hek293T) | Potency (JEG-3) | Potency (OV90) | Potency (PA-1) | Potency (SKOV3)

Cc1ccc2c(Cl)cc(Cl)c(O)c2n1
inactive: max response (NIH3T3 [1]) 2.93% | Potency (MCC-13) | Potency (MCC-26) | Potency (MKL-1) | Potency (MKL-2) | Potency (UISO) | Potency (WaGa) | Potency (C33A) | Potency (CAOV3) | Potency (CASKI) | Potency (Es-2) | Potency (HeLa) | Potency (Hek293T) | Potency (JEG-3) | Potency (OV90) | Potency (PA-1) | Potency (SKOV3)

CCC(=O)Oc1ccc2c(c1)CC[C@@H]1[C@@H]2CC[C@@]2(C)[C@H]1C[C@@H](OC(=O)CC)[C@@H]2OC(=O)CC
inactive: outcome (NIH3T3 [1]) | Potency (MCC-13) | Potency (MCC-26) | Potency (MKL-1) | Potency (MKL-2) | outcome (NIH3T3 [2]) | Potency (UISO) | Potency (C33A) | Potency (CAOV3) | Potency (CASKI) | Potency (Es-2) | Potency (HeLa) | Potency (Hek293T) | Potency (JEG-3) | Potency (PA-1) | Potency (SKOV3)

c1ccc2occc2c1
inactive: max response (NIH3T3 [1]) -3.85% | Potency (MCC-13) | Potency (MCC-26) | Potency (MKL-1) | Potency (MKL-2) | Potency (UISO) | Potency (WaGa) | Potency (C33A) | Potency (CAOV3) | Potency (CASKI) | Potency (Es-2) | Potency (HeLa) | Potency (Hek293T) | Potency (JEG-3) | Potency (OV90) | Potency (PA-1)

CC(=O)OCC(=O)Nc1cc(C#N)cc(NC(=O)COC(C)=O)c1Cl
inactive: max response (NIH3T3 [1]) -0.147% | Potency (MCC-13) | Potency (MCC-26) | Potency (MKL-1) | Potency (MKL-2) | Potency (UISO) | Potency (WaGa) | Potency (C33A) | Potency (CAOV3) | Potency (CASKI) | Potency (Es-2) | Potency (HeLa) | Potency (Hek293T) | Potency (JEG-3) | Potency (OV90) | Potency (PA-1) | Potency (SKOV3)

O=C(CS(=O)Cc1ccco1)NC/C=C\COc1cc(CN2CCCCC2)ccn1 (centres undefined)
inactive: max response (NIH3T3 [1]) -2.51% | Potency (MCC-13) | Potency (MCC-26) | Potency (MKL-1) | Potency (MKL-2) | Potency (UISO) | Potency (WaGa) | Potency (C33A) | Potency (CAOV3) | Potency (CASKI) | Potency (Es-2) | Potency (HeLa) | Potency (Hek293T) | Potency (JEG-3) | Potency (OV90) | Potency (PA-1) | Potency (SKOV3)

CC(C)C[C@@H]1[C@H](c2ccccc2)OC(=O)N1CCCN1CCCCCC1
inactive: max response (NIH3T3 [1]) -3.61% | Potency (MCC-13) | Potency (MCC-26) | Potency (MKL-1) | Potency (MKL-2) | Potency (UISO) | Potency (WaGa) | Potency (C33A) | Potency (CAOV3) | Potency (CASKI) | Potency (Es-2) | Potency (HeLa) | Potency (Hek293T) | Potency (JEG-3) | Potency (OV90) | Potency (PA-1) | Potency (SKOV3)

CCCCC(=O)OCC(=O)[C@H]1[C@H](C)C[C@H]2[C@@H]3C[C@H](F)C4=CC(=O)C=C[C@]4(C)[C@@]3(F)[C@@H](O)C[C@@]21C
inactive: max response (NIH3T3 [1]) -6.1% | Potency (MCC-13) | Potency (MCC-26) | Potency (MKL-1) | Potency (MKL-2) | Potency (UISO) | Potency (WaGa) | Potency (C33A) | Potency (CAOV3) | Potency (CASKI) | Potency (Es-2) | Potency (HeLa) | Potency (Hek293T) | Potency (JEG-3) | Potency (OV90) | Potency (PA-1) | Potency (SKOV3)

C[C@@H]1C[C@H]2[C@@H]3CCC4=CC(=O)C=C[C@]4(C)[C@@]3(F)[C@@H](O)C[C@]2(C)[C@@]1(O)C(=O)COC(=O)c1ccncc1
inactive: max response (NIH3T3 [1]) -6.36% | Potency (MCC-13) | Potency (MCC-26) | Potency (MKL-1) | Potency (MKL-2) | Potency (UISO) | Potency (WaGa) | Potency (C33A) | Potency (CAOV3) | Potency (CASKI) | Potency (Es-2) | Potency (HeLa) | Potency (Hek293T) | Potency (JEG-3) | Potency (OV90) | Potency (PA-1) | Potency (SKOV3)

CO/N=C(/C(=O)N[C@@H]1C(=O)N2C(C(=O)O)=C(Cn3nnc(C)n3)CS[C@H]12)c1csc(N)n1
inactive: max response (NIH3T3 [1]) 2.67% | Potency (MCC-13) | Potency (MCC-26) | Potency (MKL-1) | Potency (MKL-2) | Potency (UISO) | Potency (WaGa) | Potency (C33A) | Potency (CAOV3) | Potency (CASKI) | Potency (Es-2) | Potency (HeLa) | Potency (Hek293T) | Potency (JEG-3) | Potency (OV90) | Potency (PA-1) | Potency (SKOV3)

O=C(O)CCC(=O)OC[C@@H](NC(=O)C(Cl)Cl)[C@H](O)c1ccc([N+](=O)[O-])cc1
inactive: max response (NIH3T3 [1]) -0.147% | Potency (MCC-13) | Potency (MCC-26) | Potency (MKL-1) | Potency (MKL-2) | Potency (UISO) | Potency (WaGa) | Potency (C33A) | Potency (CAOV3) | Potency (CASKI) | Potency (Es-2) | Potency (HeLa) | Potency (Hek293T) | Potency (JEG-3) | Potency (OV90) | Potency (PA-1) | Potency (SKOV3)
